# Measurements taken from PubChem BioAssay (NCATS).
# A number with no mark means an inactive call. Inconclusive results are not listed. Calls of active or inactive are those of the source. Unless noted, calls follow the shape of the dose curve; as a rule, active = well fitted curve in either direction with a large enough effect (not every such curve was filed as active); inconclusive = small, poorly fitted or top-dose-only effect, or another doubt; inactive = flat fitted curve, though single readings scatter.
# Columns and labels:
# [1] = AP1 Signaling Pathway (AID 357); settings: ME-180 AP-1-bla reporter, EGF-induced, beta-lactamase ratio, 5 h; at 17.2 µM (top of the series) unless noted;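 also: ME-180 reporter cells stimulated with EGF at its EC50 level; % is scaled to controls: 0 for no effect and ±100 for the full control effect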
# Procedure, shortened: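 AP-1-bla ME-180 cells, Opti-MEM + 0.5% dialyzed FBS, plated overnight 37 °C. Cpd titration + EC50 EGF, 5 h 37 °C. CCF4 2.5 h RT; ex 405, em 460/530 ratio → %activity, AC50.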
# [2] = NFAT Signaling Pathway (AID 444); settings: Jurkat NFAT-bla M1, carbachol, beta-lactamase ratio, 5 h; at 17.2 µM (top of the series) unless noted;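 also: carbachol stimulus at about its EC50 of 1 µM final; % is scaled to controls: 0 for no effect and ±100 for the full control effect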
# Procedure, shortened: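 Read-out: CCF4 FRET ratio (460 nm/530 nm) after 1 h RT dye loading, used for %activity and AC50 from titration series. Cells: Jurkat NFAT-β-lactamase/M1 line, treated with compound plus 1 uM carbachol for 5 h, 37 °C.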
# [3] = Stat Signaling Pathway (AID 446); settings: ME-180 SIE beta-lactamase reporter, IL-6 stimulated, 5 h; at 17.2 µM (top of the series) unless noted;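 also: ME-180 cervical cancer cells given 40 pM IL-6 alongside compound; SIE-controlled beta-lactamase reporter measured as 460/530 nm FRET emission ratio; % is scaled to controls: 0 for no effect and ±100 for the full control effect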
# Procedure, shortened: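 Screening format detects activators and inhibitors alike: ME-180 SIE-bla cells stimulated at 40 pM IL-6 for 5 hrs with compound, then dual-emission beta-lactamase read at 405 nm excitation.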
# [4] = molecular target: Glucocorticoid receptor (Homo sapiens) (UniProt P04150); experiment: GR-GFP Redistribution (AID 450;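 active = compounds whose dose series gives a full or clear partial fitted curve of increased nuclear translocation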; also: potency is read from the fitted curve at half-maximal effect)
# Chain of Glucocorticoid receptor (Homo sapiens) (P04150 whole entry, looked up): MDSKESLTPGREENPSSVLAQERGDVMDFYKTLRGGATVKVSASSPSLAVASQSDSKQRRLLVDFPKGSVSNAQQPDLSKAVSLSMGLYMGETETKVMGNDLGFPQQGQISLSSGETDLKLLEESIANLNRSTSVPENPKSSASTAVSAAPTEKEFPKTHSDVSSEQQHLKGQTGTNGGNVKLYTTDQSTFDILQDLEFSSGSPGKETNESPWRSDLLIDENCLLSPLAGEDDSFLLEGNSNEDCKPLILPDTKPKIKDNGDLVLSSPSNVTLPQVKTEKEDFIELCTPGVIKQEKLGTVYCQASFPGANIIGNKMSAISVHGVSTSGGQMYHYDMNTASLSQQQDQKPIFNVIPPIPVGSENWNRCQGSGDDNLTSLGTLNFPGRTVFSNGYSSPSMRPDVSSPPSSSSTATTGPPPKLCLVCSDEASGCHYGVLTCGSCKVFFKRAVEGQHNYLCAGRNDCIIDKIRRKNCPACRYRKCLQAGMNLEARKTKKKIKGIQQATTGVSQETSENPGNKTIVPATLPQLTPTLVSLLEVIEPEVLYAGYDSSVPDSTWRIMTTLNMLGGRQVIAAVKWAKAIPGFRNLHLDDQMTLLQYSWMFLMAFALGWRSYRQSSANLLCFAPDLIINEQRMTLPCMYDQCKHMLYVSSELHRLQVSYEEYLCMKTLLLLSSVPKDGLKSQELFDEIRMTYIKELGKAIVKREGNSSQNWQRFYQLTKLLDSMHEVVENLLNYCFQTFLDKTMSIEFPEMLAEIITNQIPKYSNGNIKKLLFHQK
# [5] = qHTS Assay for Identification of Small Molecule Agonists for Hypoxia Response Element Signaling Pathway (AID 914; active = well fitted activation curve with a large enough effect in the signal ratio, with a control signal flat, not every such curve was filed as active; the % refers to the signal ratio; also: potency is read from the fitted curve at half-maximal effect; as to activation: % of control where 0% means no effect); settings: ME-180 (cervical carcinoma) HRE-bla reporter, beta-lactamase ratio, CoCl2, 17 h; activation: hits give high values
# Procedure, shortened: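 Cells were plated overnight, pin-dosed with compound in a titration series, co-stimulated with EC50 CoCl2 and incubated 17 hours at 37 degrees Celsius. CCF4 substrate was then loaded, and AC50 values came from the 460nm/530nm ratio.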
Structure (SMILES),"activity change, negative = inhibition [1]","activity change, negative = inhibition [2]","activity, negative = inhibition [3]",Potency [4],activation [5],Potency [5]
CC1(C)Cc2nc(NCCN3CCOCC3)c(C#N)cc2CO1,7.57%,7.63%,11%,> 20.6 µM,3.3%,–
CN1C(=O)c2ccc(N(C)C)cc2C1=O,1.85%,-12.3%,1.02%,> 20.6 µM,14.5%,–
Cc1ccc(-n2c(SCC(=O)NCc3ccco3)nc3nc4c(cc3c2=O)COC(C)(C)C4)cc1,-7.85%,-16.8%,-3.2%,> 20.6 µM,-23.6%,–
COC(=O)c1ccc(C(=O)OC)c(NC(=O)c2cc3ccccc3o2)c1,-4.57%,3.55%,8.58%,> 20.6 µM,-0.252%,–
O=C(NCc1cccnc1)c1ccc(=O)oc1,10.5%,-0.473%,0.949%,> 20.6 µM,10.6%,–
CN(C=C1C(=O)CC(C)(C)CC1=O)CCN1CCNCC1,19.5%,-19.2%,4.61%,> 20.6 µM,-4.98%,–
CN(C)c1ccc(C=Nc2cnn(C)c2C(N)=O)cc1,-9.71%,2.44%,-12.3%,> 20.6 µM,-1.16%,–
Cc1nn(C)cc1C1C2=C(CC(C)(C)CC2=O)OC2=C1C(=O)CC(C)(C)C2,3.4%,-23.9%,4.21%,> 20.6 µM,1.79%,–
O=C(NC1CCCCC1)[C@H](O)[C@@H](O)C(=O)NC1CCCCC1,8.04%,0.354%,4.25%,> 20.6 µM,12.1%,–
CCCCOc1nc2ccccc2nc1C(C#N)C(=O)NC1CCCCC1 (stereo not given),8.43%,-13.6%,25.7%,> 20.6 µM,–,12.6 µM (active)
CCN(CC)CCNC(=O)c1ccccc1N,4.21%,-28.8%,6.63%,> 20.6 µM,10.3%,–
CNc1nc(C)c(C#N)cc1C(C)=O,-13.3%,-1.5%,-6.02%,> 20.6 µM,6.97%,–
Cc1ccc(-c2n[nH]c(=O)c3ccccc23)cc1S(=O)(=O)NCCN1CCOCC1,1.31%,-9.43%,1.81%,> 20.6 µM,-17.3%,–
CSc1cc(C)nc(N(C)C(C)=O)n1,16.9%,-4.07%,-0.18%,> 20.6 µM,14.1%,–
COC(=O)C1=C(N)Oc2cc(C)oc(=O)c2C1c1ccncc1 (stereo not given),-9.84%,4.62%,0.284%,> 20.6 µM,12.2%,–
CCCSc1nc(C)c(CC(=O)O)c(=O)[nH]1,-6.75%,13%,-1.03%,> 20.6 µM,11%,–
O=C(C1CCCCC1)N1CCCn2c1nc1ccccc12,8.92%,-19.9%,4.38%,> 20.6 µM,6.44%,–
O=C(O)CC(NC(=O)COc1ccc(Cl)cc1Cl)C(=O)O (stereo not given),7.75%,6.45%,1.25%,> 20.6 µM,3.63%,–
COc1ccc(C2C(C(C)=O)=C(O)C(=O)N2c2nccs2)cc1OC (stereo not given),-6.01%,21.8%,3.64%,> 20.6 µM,-13.7%,–
CC(C)c1nc(N2CCOCC2)c(C#N)c2c1COC(C)(C)C2,-19.1%,-4.43%,11.9%,> 20.6 µM,-24.7%,–
COc1ccc(C2CC(=O)c3sc(N)nc3C2)cc1 (stereo not given),-9.21%,5.45%,3.6%,> 20.6 µM,-11%,–
C=CC(O)Cc1c(C)n[nH]c1C (stereo not given),18.3%,4.36%,7.01%,> 20.6 µM,4.5%,–
CCCCOc1ccccc1C(=O)NCCCCCC(=O)O,10.2%,11.6%,2.29%,> 20.6 µM,8%,–
CCCC(CCC(=O)Nc1ccc(C(=O)OCC)cc1)C(=O)O (stereo not given),4.36%,0.831%,3.58%,> 20.6 µM,10%,–
O=C1C(=O)N(Cc2cccnc2)C(c2ccccn2)/C1=C(/O)c1ccccc1 (stereo not given),-5.8%,-4.6%,4.87%,> 20.6 µM,2.14%,–
CCOc1ccc(NC(=O)c2nn(C)cc2Br)cc1,1.01%,4.54%,3.62%,> 20.6 µM,5.55%,–
CCOc1ccc(/C(O)=C2/C(=O)C(=O)N(CCN(C)C)C2c2ccccc2)cc1Cl (stereo not given),8.45%,1.62%,7.84%,> 20.6 µM,2.13%,–
CCOc1ccc(CSC(CC(=O)O)C(=O)O)cc1 (stereo not given),-0.441%,-5.85%,11.1%,> 20.6 µM,14.8%,–
